{"source": "PubChem BioAssay AID485346", "about": "(Sanford-Burnham Center for Chemical Genomics, 2010)", "note": "Among all 330,000 compounds or so, about 10,000 (3%) were called active. What follows is part of a selection rich in actives, with near analogues and random picks from the rest. Unmarked numbers belong to inactive results.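 Rule for the calls: active = inhibition of at least 50% at 8 µM in the primary screen; inactive = the rest.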", "data": [{"target": "Protein Mdm4 (Homo sapiens) + E3 ubiquitin-protein ligase Mdm2 (Homo sapiens) (UniProt O15151+Q00987)", "sequence (O15151 whole entry, looked up)": "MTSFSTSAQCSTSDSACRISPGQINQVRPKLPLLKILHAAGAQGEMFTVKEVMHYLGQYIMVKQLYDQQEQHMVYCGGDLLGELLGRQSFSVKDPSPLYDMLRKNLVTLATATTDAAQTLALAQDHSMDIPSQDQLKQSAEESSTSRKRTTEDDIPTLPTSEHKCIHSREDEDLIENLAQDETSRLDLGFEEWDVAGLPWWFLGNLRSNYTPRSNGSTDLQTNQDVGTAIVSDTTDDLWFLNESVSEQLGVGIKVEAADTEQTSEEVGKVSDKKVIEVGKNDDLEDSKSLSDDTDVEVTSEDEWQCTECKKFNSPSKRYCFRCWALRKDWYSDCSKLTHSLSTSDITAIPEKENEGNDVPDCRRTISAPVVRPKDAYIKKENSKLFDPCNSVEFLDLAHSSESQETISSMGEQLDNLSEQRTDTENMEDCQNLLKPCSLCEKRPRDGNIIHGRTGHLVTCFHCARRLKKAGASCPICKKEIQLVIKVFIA", "sequence (Q00987 whole entry, looked up)": "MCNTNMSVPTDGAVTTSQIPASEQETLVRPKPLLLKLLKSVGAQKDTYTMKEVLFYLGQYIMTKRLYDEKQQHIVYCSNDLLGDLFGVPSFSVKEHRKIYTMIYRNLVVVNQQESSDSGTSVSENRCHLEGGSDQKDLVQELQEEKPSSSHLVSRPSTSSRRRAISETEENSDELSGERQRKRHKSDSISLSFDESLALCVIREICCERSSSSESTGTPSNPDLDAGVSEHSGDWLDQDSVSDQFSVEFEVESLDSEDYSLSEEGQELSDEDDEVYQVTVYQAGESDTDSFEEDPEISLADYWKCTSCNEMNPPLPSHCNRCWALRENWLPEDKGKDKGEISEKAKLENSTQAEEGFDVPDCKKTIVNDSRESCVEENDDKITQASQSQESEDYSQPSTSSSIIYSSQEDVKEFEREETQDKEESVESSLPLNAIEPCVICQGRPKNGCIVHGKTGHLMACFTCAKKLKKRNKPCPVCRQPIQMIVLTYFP", "assay": "inhibitors of human Mdm2-MdmX association, primary screen, cell-based, luminescence, split luciferase, SaOS-2, uHTS (AID 485346)", "settings": "SaOS-2 split-luciferase Mdm2/MdmX complementation, at 8 µM, stronger effect = higher value", "values": [{"smiles": "O=C(c1ccc[nH]c1=S)N1CCN(S(=O)(=O)c2ccc(Br)cc2Cl)CC1", "inhibition": "2.6%"}, {"smiles": "Cc1csc(NC(=O)c2ccc(C)s2)n1", "inhibition": "-81.3%"}, {"smiles": "Cc1cc(C(=O)COc2ccccc2[N+](=O)[O-])c(C)n1-c1cccc(S(=O)(=O)N2CCOCC2)c1", "inhibition": "71.1% (active)"}, {"smiles": "Cc1ccc(CC(=O)Nc2ccc(OC(F)F)c(Cl)c2)cc1C", "inhibition": "15.9%"}, {"smiles": "COc1ccc2sc(-c3ccc(S(C)(=O)=O)cc3)c(-c3ccc(C(N)=O)cc3)c2c1", "inhibition": "12%"}, {"smiles": "CC1(C)CC(=O)C=C(NCc2ccncc2)C1", "inhibition": "27.3%"}, {"smiles": "Nc1ccc(C(=O)N2CCN(S(=O)(=O)c3ccc(Cl)cc3)CC2)cc1[N+](=O)[O-]", "inhibition": "18.3%"}, {"smiles": "CN(Cc1cccs1)C(=O)Cc1c[nH]c2ccccc12", "inhibition": "-16.7%"}, {"smiles": "CCOC(=O)c1csc(CCNC(=O)c2oc3c(Cl)cc(C)cc3c2C)n1", "inhibition": "21.7%"}, {"smiles": "CCc1ccc(NC(=O)c2ccc(Cn3cc([N+](=O)[O-])cn3)cc2)cc1", "inhibition": "7.69%"}, {"smiles": "COc1ccc(NC(=O)c2cccc3c2C(=O)N(CC2CCCO2)C3)cc1OC", "note": "(configuration not stated)", "inhibition": "-24.7%"}, {"smiles": "CC(C)NC(=O)c1ccccc1S(=O)c1ccccc1C#N", "note": "(configuration not stated)", "inhibition": "-7.43%"}, {"smiles": "COc1ccc(CNC(=O)CN(C(=O)c2csnn2)c2cnc3ccccc3c2)cc1", "inhibition": "12.6%"}, {"smiles": "O=C(CCn1c(=S)[nH]c2cc3c(cc2c1=O)OCO3)NCc1ccc(Cl)cc1", "inhibition": "56.3% (active)"}, {"smiles": "Cc1nc2nc(SCC(=O)Nc3cccc(F)c3)[nH]c2cc1Br", "inhibition": "23.9%"}, {"smiles": "CCCCNC(=O)C(C)N(CCN(C)C)C(=O)CCCCCN1C(=O)NC(c2ccc(Cl)cc2)C(C(=O)OCc2ccccc2)=C1C", "note": "(configuration not stated)", "inhibition": "97.4% (active)"}, {"smiles": "COc1ccc(CCNCC(O)Cn2ccc3ccccc32)cc1OC", "note": "(configuration not stated)", "inhibition": "11.5%"}, {"smiles": "Nn1cnnc1N/N=C/c1cc([N+](=O)[O-])c(Cl)cc1Cl", "inhibition": "-3.78%"}, {"smiles": "Cc1cc2oc3ccc(NCCC4CCCN4C)cc3c(=O)c2cc1C", "note": "(configuration not stated)", "inhibition": "90% (active)"}, {"smiles": "Cc1nc(-c2ccc(Cl)cc2)sc1C1(C)CC(c2ccc(Br)cc2)=NO1", "note": "(configuration not stated)", "inhibition": "4.57%"}, {"smiles": "CNc1ccc(SC#N)cc1", "inhibition": "0.392%"}, {"smiles": "O=C(c1cccs1)N(Cc1cc2ccccc2[nH]c1=O)CC1CCCO1", "note": "(configuration not stated)", "inhibition": "-37.5%"}, {"smiles": "COc1ccc(N(C(=O)c2snc(C(N)=O)c2N)C(C(=O)NC2CCCC2)c2ccco2)cc1OC", "note": "(configuration not stated)", "inhibition": "22.9%"}, {"smiles": "Cc1ccccc1NC(=O)Nc1ccccc1N1CCCCC1", "inhibition": "2.88%"}, {"smiles": "Cc1ccc2[nH]c3c(=O)n(CC(=O)NCCc4ccc(Cl)cc4)ncc3c2c1", "inhibition": "-13.8%"}, {"smiles": "COc1ccc(C(=O)NCc2nnc(SCC(=O)Nc3cccc(OC)c3)o2)cc1", "inhibition": "20.2%"}, {"smiles": "CC(C)(C)n1nnc(CCc2nnn(C(C)(C)C)n2)n1", "inhibition": "13.5%"}, {"smiles": "CN(CC(=O)NC(=O)Nc1ccccc1F)Cc1ccccc1", "inhibition": "-18%"}, {"smiles": "Cc1cccc(NC(=O)CN2CCN(CC(=O)NCC3(N4CCCCC4)CCCCC3)CC2)c1C", "inhibition": "-24.2%"}, {"smiles": "O=C(NNc1c2ccccc2nc2ccccc12)c1cc2ccccc2cc1O", "inhibition": "35.2%"}, {"smiles": "Cc1cccc(-[n+]2c(-c3cccc(Br)c3)[nH]c3nc4ccccc4nc32)c1", "inhibition": "42.8%"}, {"smiles": "CCn1c(CNC(=O)c2cc(OC)c(OC)c(OC)c2)cc2cc(C)ccc21", "inhibition": "18.3%"}, {"smiles": "NS(=O)(=O)c1ccc(N2C(=O)C3C4CC(C(Br)C4Br)C3C2=O)cc1", "note": "(configuration not stated)", "inhibition": "-13.2%"}, {"smiles": "COC(c1ccccc1)c1nnc(CCC(=O)N2CCN(CCOc3ccccc3)CC2)o1", "note": "(configuration not stated)", "inhibition": "-18.9%"}, {"smiles": "CN(NC(=O)c1ccccc1F)c1nc(C(F)(F)F)nc2ccccc12", "inhibition": "60.3% (active)"}, {"smiles": "CCOc1ccccc1NS(=O)(=O)c1cc2c3c(c1)C(C)C(=O)N3CCC2", "note": "(configuration not stated)", "inhibition": "14.9%"}, {"smiles": "COc1ccccc1-c1sc2ccccc2c1-c1ccc(C(C)=O)cc1", "inhibition": "7.74%"}, {"smiles": "COc1ccc(S(=O)(=O)NCCc2c[nH]c3ccccc23)cc1OC", "inhibition": "6.22%"}, {"smiles": "Nc1nnc2c(C(F)(F)F)nc3ccccc3n12", "inhibition": "-2.03%"}, {"smiles": "Cc1cccc(Nc2nc3c(S(=O)(=O)c4ccccc4)nnn3c3ccccc23)c1C", "inhibition": "77.7% (active)"}, {"smiles": "Cc1cccc(NC(=O)NC(=S)NC(=O)c2ccccc2)c1", "inhibition": "-38.5%"}, {"smiles": "O=C(Nc1ccncc1)c1ccc(Cl)c([N+](=O)[O-])c1", "inhibition": "6.79%"}, {"smiles": "Cc1nn(CC(=O)NCCc2ccccc2)c(=O)c2cc3occc3n12", "inhibition": "19%"}, {"smiles": "CCN(CCCNC(=O)c1ccc2c(c1)NC(=O)CN2C)c1cccc(C)c1", "inhibition": "82.6% (active)"}, {"smiles": "CC(C)c1ccc(Cc2nnc(NCCCO)[nH]c2=O)cc1", "inhibition": "-3.05%"}, {"smiles": "CCCc1nc2c(c(=O)c3ccccc3n2C)c(=O)n1C1CCCCCC1", "inhibition": "76.1% (active)"}, {"smiles": "C=CCn1c(SCc2c(C)noc2C)nc2sc3c(c2c1=O)CCC(C)C3", "note": "(configuration not stated)", "inhibition": "52.5% (active)"}, {"smiles": "CC(=NC1CCN(Cc2ccccc2)CC1)c1c(O)[nH]c(=O)[nH]c1=O", "inhibition": "10.7%"}, {"smiles": "COc1ccc(C(=O)OCC(=O)NCC2CCCO2)cc1[N+](=O)[O-]", "note": "(configuration not stated)", "inhibition": "-2.37%"}, {"smiles": "CC(NC(=S)Nc1ccccc1)C(c1cccs1)N1CCOCC1", "note": "(configuration not stated)", "inhibition": "-20.7%"}, {"smiles": "COc1ccc(CNC(=O)COC(=O)c2c(C)nn(-c3ccccc3)c2C)cc1OC", "inhibition": "-1.13%"}, {"smiles": "C=CCN(CC=C)C(=O)CN1C(=O)c2ccccc2C1=O", "inhibition": "11.2%"}, {"smiles": "O=C(Nc1nnc(-c2ccc(Cl)cc2)o1)c1ccccc1Br", "inhibition": "-13.3%"}, {"smiles": "COc1ccc(C2CC(c3cccs3)=NN2c2ccccc2)cc1", "note": "(configuration not stated)", "inhibition": "-32.2%"}, {"smiles": "CC(C)c1ccccc1OCC(O)CN(CC(O)COc1cccc2ccccc12)C(C)C", "note": "(configuration not stated)", "inhibition": "59.8% (active)"}, {"smiles": "CSc1nc(-c2ccccc2)nc(C(Cl)Cl)n1", "inhibition": "101% (active)"}, {"smiles": "Cc1ccc(S(=O)(=O)N(CC(=O)N/N=C/c2ccc(F)cc2)c2cccc3cccnc23)cc1", "inhibition": "4.5%"}, {"smiles": "COC(=O)C1=C(Nc2ccc(OC)cc2)C=C(C)C(C(=O)OC)C1c1ccc(C)cc1", "note": "(configuration not stated)", "inhibition": "19.4%"}, {"smiles": "CN1CCc2ccccc2C1Cc1ccccc1NC(=O)c1sc2ccccc2c1Cl", "note": "(configuration not stated)", "inhibition": "12.4%"}, {"smiles": "Cc1cc(C)c2nc(-c3cccnc3)cc(C(=O)Nc3ccc(S(=O)(=O)Nc4onc(C)c4C)cc3)c2c1", "inhibition": "-28.5%"}, {"smiles": "COc1ccc(C(=O)/C=C/Nc2ccccn2)cc1", "inhibition": "56.3% (active)"}, {"smiles": "COc1ccc(CC(=O)NCc2nnc(SCC(=O)Nc3ncc(C)s3)n2C)cc1", "inhibition": "6.63%"}, {"smiles": "COC(C[C@@H](O)C[C@H](O)[C@H](C)OCc1ccccc1)OC", "inhibition": "-23%"}, {"smiles": "CC1(C)C=Cc2c(ccc3c2OC[C@@H](c2ccc(O)cc2O)C3)O1", "inhibition": "-97.4%"}, {"smiles": "COC(=O)C1CCN(C(=O)COC(=O)c2cc(S(=O)(=O)N3CCOCC3)ccc2C)CC1", "inhibition": "1.32%"}, {"smiles": "COc1ccccc1NS(=O)(=O)c1ccc(C(=O)N2CCN(c3ccccc3O)CC2)cc1", "inhibition": "19.3%"}, {"smiles": "COC(=O)Cn1cc(/C=C/[N+](=O)[O-])c2ccccc21", "inhibition": "23.4%"}, {"smiles": "COc1ccc(CCNC(=O)CN(c2ccccc2)S(C)(=O)=O)cc1OC", "inhibition": "-2.08%"}, {"smiles": "C=CCN(CC=C)S(=O)(=O)c1ccc(C(=O)Nc2sc3c(c2C(N)=O)CCCCC3)cc1", "inhibition": "92.8% (active)"}, {"smiles": "Cn1c(=O)n(Cc2ccco2)c(=N)c2c3c(sc21)CCCC3", "inhibition": "15.6%"}, {"smiles": "OCCCNc1nccc(-c2cc(Nc3cccc(Cl)c3)ncn2)n1", "inhibition": "100% (active)"}, {"smiles": "O=S(=O)(NCCS(=O)(=O)N1CCN(c2ccccc2)CC1)c1ccc(F)cc1", "inhibition": "23.9%"}, {"smiles": "Cc1ccc(-c2cn3cc([N+](=O)[O-])ccc3n2)cc1", "inhibition": "-68.9%"}, {"smiles": "COc1cc(C(CCN2CCN(c3ccccc3)CC2)c2c(OC)cc(OC)c3ccc(=O)oc23)cc(OC)c1OC", "note": "(configuration not stated)", "inhibition": "15.2%"}, {"smiles": "CC(=O)/C(=N\\Nc1ccc(Cl)cc1Cl)Sc1cccc2cccnc12", "inhibition": "63.2% (active)"}, {"smiles": "CSc1ncc(Cl)c(C(=O)Nc2cc(C)ccc2C)n1", "inhibition": "-15.6%"}, {"smiles": "Cc1ccc(Nc2nc(CSc3nnc(-c4ccncc4)n3-c3ccccc3C)cs2)cc1", "inhibition": "38.1%"}, {"smiles": "O=C(COC(=O)c1cc(-c2cccs2)nn1-c1ccccc1)Nc1cc([N+](=O)[O-])ccc1Cl", "inhibition": "-2.96%"}, {"smiles": "CC(C)CCN1CCC(C)(NC(=O)c2ccccc2)C1=O", "note": "(configuration not stated)", "inhibition": "-21.2%"}, {"smiles": "O=C(Nc1cc2c3c(c1)C1CCCC1CN3CC1CCCC21)c1ccc([N+](=O)[O-])cc1", "note": "(configuration not stated)", "inhibition": "14.3%"}, {"smiles": "CCOC(=O)c1ccc(N2C(=O)CC(N(C)Cc3ccccc3)C2=O)cc1", "note": "(configuration not stated)", "inhibition": "-7.46%"}, {"smiles": "CC(C(=O)Nc1ccc(O)c(C(=O)O)c1)N1C(=O)/C(=C/c2cccs2)SC1=S", "note": "(configuration not stated)", "inhibition": "7.51%"}, {"smiles": "COc1ccc(S(=O)(=O)N2CCCC(C(=O)Nc3ccc(NC(=O)c4ccccn4)cc3)C2)cc1", "note": "(configuration not stated)", "inhibition": "-15.5%"}, {"smiles": "COc1ccc(-c2c(NC(=O)c3ccco3)oc3ccc(Cl)cc3c2=O)cc1", "inhibition": "-18.1%"}, {"smiles": "O=C(C[C@H]1C/C=C\\C[C@@H](NC(=O)OCC2c3ccccc3-c3ccccc32)C(=O)O[C@@H](c2ccccc2)CNC1=O)N[C@H](CO)Cc1ccccc1", "inhibition": "99.8% (active)"}, {"smiles": "Cn1c(CC(=O)NNC(=O)c2ccccc2F)nc2ccccc21", "inhibition": "8.1%"}, {"smiles": "Fc1ccc(-c2ccc(CNCc3ccccn3)o2)cc1Cl", "inhibition": "1.76%"}]}]}
